According to PubChem BioAssay (NCATS):
Results filed as inconclusive are left out. Entries that show only a call come without a potency. Active and inactive are the calls of the source. Calls come from the whole dose curve; as a rule, active = well fitted cell-killing curve with a large enough effect; inconclusive = small, poorly fitted or top-dose-only effect, or effect the other way; inactive = no such curve, though single readings can be large or run the other way.

Test: Quantitative High-Throughput drug screen in 47 multiple myeloma cell lines against the NCATS MIPE library collection: OPM2_DSMZ cell viability assay (AID 1919872); note: nearly all actives have a fitted effect of over 30% in size
Conditions: OPM2 myeloma viability, CellTiter-Glo ATP luminescence, 48 h; series mostly up to 45.8 µM
In short: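 CellTiter-Glo luminescence (ATP) after 48 h compound exposure, 37C/5% CO2; 500 cells/well; MIPE 4.0 approved/investigational drugs pinned in; DMSO = 100%, media only = 0% viability.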
Potency is the fitted concentration of half-maximal effect.

SMILES	Potency
CN1CCN(CCOc2cc(OC3CCOCC3)c3c(Nc4c(Cl)ccc5c4OCO5)ncnc3c2)CC1	inactive
COc1ccc2c(Oc3ccc(NC(=O)c4c(C)n(CC(C)(C)O)n(-c5ccccc5)c4=O)nc3)ccnc2c1	inactive
COCCCCC(=NOCCN)c1ccc(C(F)(F)F)cc1	16.6 µM (active)
CCN(CC)CCOc1ccc(C(=C(Cl)c2ccccc2)c2ccccc2)cc1	inactive
CCC(CC)[C@H](NC(C)=O)[C@@H]1[C@H](O)[C@@H](C(=O)O)C[C@@H]1N=C(N)N	inactive
NC(=O)c1cccc(-c2cc(Nc3ccc(OC(F)(F)F)cc3)ncn2)c1	16.6 µM (active)
CC(=O)OC1C(C)OC(Oc2c(-c3ccc(O)cc3)oc3cc(O)cc(O)c3c2=O)C(O)C1OC(C)=O (configuration not stated)	inactive
COc1cccc(-c2cc(=O)c3ccccc3o2)c1N	inactive

Test: Quantitative High-Throughput drug screen in 47 multiple myeloma cell lines against the NCATS MIPE library collection: KMS11_JCRBsus cell viability assay (AID 1919873); note: nearly all actives have a fitted effect of over 50% in size
Conditions: KMS11 myeloma viability, CellTiter-Glo ATP luminescence, 48 h; series mostly up to 45.8 µM
In short: (§1)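 MIPE 4.0 approved/investigational drugs; 500 cells/well; 48 h 37 °C humidified 5% CO2; CTG luminescence readout; DMSO = 100%, media = 0% viability.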

SMILES	Potency
Nc1nc(F)nc2c1ncn2[C@@H]1O[C@H](COP(=O)(O)O)[C@@H](O)[C@H]1O	inactive
Nc1ncnc2ccccc12	inactive
CC(C)(C)Cn1c(N)nc2ccc(-c3[nH]c(C(C)(C)C)nc3-c3ccc(F)cc3)nc21	inactive
COc1ccc(Cc2nccc3cc(OC)c(OC)cc23)cc1OC	18.7 µM (active)
O=C1C[C@@H](c2ccc(O)cc2)Oc2cc(O)cc(O)c21	inactive
O=C(O)c1cc(O)c2c(c1)C(=O)c1cccc(O)c1C2=O	inactive
NC(=O)c1ccc2nc(-c3ccc(Oc4ccc(Cl)cc4)cc3)[nH]c2c1	11.8 µM (active)
CC[C@H]1OC(=O)[C@H](C)C(=O)[C@H](C)[C@@H](O[C@H]2O[C@H](C)C[C@H](N(C)C)[C@@H]2O)[C@](C)(OC)C[C@@H](C)C(=O)[C@H](C)[C@H]2N(CCCCn3cnc(-c4cccnc4)c3)C(=O)O[C@]12C	16.6 µM (active)
CC(C)C[C@H](CC(=O)O)C(=O)N[C@@H](Cc1c[nH]c2ccccc12)C(=O)N[C@@H](C)c1ccccc1	inactive
COc1cccc2c1CCCC2CCCN1CCN(C2CCCCC2)CC1 (configuration not stated)	18.7 µM (active)
O=C(OCC#CCSc1nnc(-c2cccc3ccccc23)o1)c1cc2ccccc2s1	inactive
CON=C(C(=O)N[C@@H]1C(=O)N2C(C(=O)OCOC(=O)C(C)(C)C)=C(C=Cc3scnc3C)CS[C@H]12)c1csc(N)n1	inactive
NC[C@@H]1O[C@@H](O[C@H]2[C@@H](O)[C@H](O[C@@H]3[C@@H](O)[C@@H](N)C[C@H](N)[C@H]3O[C@H]3O[C@H](CN)[C@@H](O)[C@@H](O)[C@H]3N)O[C@H]2CO)[C@H](N)[C@@H](O)[C@@H]1O	inactive
CN(C[C@@H]1COCCO1)S(=O)(=O)Nc1ccc2ccc3ncc(-c4cnn(C)c4)cc3c(=O)c2c1	4.18 µM (active)
O=C(Nc1cccc(Br)c1)c1cccc(S(=O)(=O)N2CCCCCC2)c1	18.7 µM (active)
O=C1Nc2ccc(Cl)cc2C(C#CC2CC2)(C(F)(F)F)O1 (configuration not stated)	20.9 µM (active)
CN1CCN(CCOc2cc(OC3CCOCC3)c3c(Nc4c(Cl)ccc5c4OCO5)ncnc3c2)CC1	23.5 µM (active)
Cc1c[nH]c(C=C2C(=O)Nc3ccccc32)c1CCC(=O)O	33.2 µM (active)
O=C(NC1CCOCC1)c1ccc(-c2cc(-c3cn[nH]c3-c3ccccn3)ccn2)cc1	inactive
CCC(CC)[C@H](NC(C)=O)[C@@H]1[C@H](O)[C@@H](C(=O)O)C[C@@H]1N=C(N)N	inactive
NC(=O)c1cccc(-c2cc(Nc3ccc(OC(F)(F)F)cc3)ncn2)c1	29.6 µM (active)
CN(C)c1cc(NC(=O)CNC(C)(C)C)c(O)c2c1C[C@@H]1C[C@H]3[C@H](N(C)C)C(=O)C(C(N)=O)=C(O)[C@@]3(O)C(=O)C1=C2O	inactive
CC1(C)Cc2c(sc(NC(=S)NC(=O)c3ccccc3)c2C(=O)O)CO1	inactive
COc1cccc(-c2cc(=O)c3ccccc3o2)c1N	inactive
O=c1cc(-c2ccc(O)cc2)oc2cc(O)cc(O)c12	20.9 µM (active)

Test: Quantitative High-Throughput drug screen in 47 multiple myeloma cell lines against the NCATS MIPE library collection: KMS28BM_JCRB cell viability assay (AID 1919874); note: nearly all actives have a fitted effect of over 35% in size
Conditions: CellTiter-Glo ATP, 48 h; series mostly up to 45.8 µM
In short: as §1

SMILES	Potency
Nc1ncnc2ccccc12	inactive
CC(C)(C)NC(=O)Nc1cccc(Nc2ncc(F)c(NC(C)(C)CO)n2)c1	inactive
COc1ccc(Cc2nccc3cc(OC)c(OC)cc23)cc1OC	20.9 µM (active)
O=C1C[C@@H](c2ccc(O)cc2)Oc2cc(O)cc(O)c21	inactive
O=C(O)c1cc(O)c2c(c1)C(=O)c1cccc(O)c1C2=O	inactive
COc1ccc(Cc2ccc(NC(N)=O)cc2)cc1-c1cccc(Cl)c1	13.2 µM (active)
CC[C@H]1OC(=O)[C@H](C)C(=O)[C@H](C)[C@@H](O[C@H]2O[C@H](C)C[C@H](N(C)C)[C@@H]2O)[C@](C)(OC)C[C@@H](C)C(=O)[C@H](C)[C@H]2N(CCCCn3cnc(-c4cccnc4)c3)C(=O)O[C@]12C	inactive
COc1cccc2c1CCCC2CCCN1CCN(C2CCCCC2)CC1 (configuration not stated)	18.7 µM (active)
C=C1C(=O)OC(CCCCCCCC)C1C(=O)O (configuration not stated)	inactive
O=C(OCC#CCSc1nnc(-c2cccc3ccccc23)o1)c1cc2ccccc2s1	3.32 µM (active)
CON=C(C(=O)N[C@@H]1C(=O)N2C(C(=O)OCOC(=O)C(C)(C)C)=C(C=Cc3scnc3C)CS[C@H]12)c1csc(N)n1	inactive
NC[C@@H]1O[C@@H](O[C@H]2[C@@H](O)[C@H](O[C@@H]3[C@@H](O)[C@@H](N)C[C@H](N)[C@H]3O[C@H]3O[C@H](CN)[C@@H](O)[C@@H](O)[C@H]3N)O[C@H]2CO)[C@H](N)[C@@H](O)[C@@H]1O	inactive
O=C1Nc2ccc(Cl)cc2C(C#CC2CC2)(C(F)(F)F)O1 (configuration not stated)	20.9 µM (active)
COc1ccc2c(Oc3ccc(NC(=O)c4c(C)n(CC(C)(C)O)n(-c5ccccc5)c4=O)nc3)ccnc2c1	inactive
O=C(NC1CCOCC1)c1ccc(-c2cc(-c3cn[nH]c3-c3ccccn3)ccn2)cc1	inactive
CCN(CC)CCOc1ccc(C(=C(Cl)c2ccccc2)c2ccccc2)cc1	10.5 µM (active)
CN(C)c1cc(NC(=O)CNC(C)(C)C)c(O)c2c1C[C@@H]1C[C@H]3[C@H](N(C)C)C(=O)C(C(N)=O)=C(O)[C@@]3(O)C(=O)C1=C2O	inactive
CC(=O)OC1C(C)OC(Oc2c(-c3ccc(O)cc3)oc3cc(O)cc(O)c3c2=O)C(O)C1OC(C)=O (configuration not stated)	inactive
CC1(C)Cc2c(sc(NC(=S)NC(=O)c3ccccc3)c2C(=O)O)CO1	inactive
